Compound activity as filed in PubChem.
Shown is part of a subset that was picked to be rich in hits.
SARS PLpro yeast = qHTS of Yeast-based Assay for SARS-CoV PLP. S. cerevisiae expressing SARS-CoV PLpro, growth rescue. Potency, µM (top dose mostly 32.9 µM), for the others: at the highest dose activity, positive = growth rescue, hits mostly activators. 330,000 compounds, 0.19% hits. AID 485353, 2010; calls by dose curve; also: potency is read from the fitted curve at half-maximal effect; 0% is about no effect; nearly all actives have a fitted effect of over 55% in size
Cycloheximide cs = Cycloheximide Counterscreen for Small Molecule Inhibitors of Shiga Toxin. AID 2314, 2010. max response, %. 300,000 compounds, 12% hits. cell reporter, cycloheximide protein synthesis inhibition counterscreen; in the data active = max response mostly above about 13%, no sharp cut-off; inactive = mostly below about 14%; also: read at 38.3 µM for the half of the compounds with a filed dose; 0% is about no effect
Shiga inhibitor = A qHTS for Small Molecule Inhibitors of Shiga Toxin; Vero cells, Shiga toxin protein synthesis inhibition reporter; inhibition, % at 38.7 µM; 290,000 compounds, 9.2% hits; AID 2315, 2010; in the data active = inhibition mostly above about 28%, no sharp cut-off; inactive = mostly below about 43%; also: 0% is about no effect
TbPYK inhibitor = qHTS of Trypanosoma Brucei Inhibitors; TbPYK enzyme, Kinase-Glo Plus ATP luminescence, 45 min; pyruvate kinase (Trypanosoma brucei), Q57TT1; Potency, µM (top dose mostly 76.8 µM), for inactives: at the highest dose activity, negative = inhibition, most hits filed as inhibitors; AID 624173, 2012; 410,000 compounds, 0.12% hits; also: potency is read from the fitted curve at half-maximal effect; % is scaled to controls: 0 for no effect and ±100 for the full control effect; nearly all actives have a fitted effect of over 50% in size
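In this concentration-response screen, enzyme-free wells defined baseline while DMSO plates tracked drift. Each reaction combined TbPYK, substrate, compound and 130 uM ADP for 45 min at room temperature. Kinase-Glo Plus luminescence gave the signal.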
NS1 function inh = qHTS Assay for Inhibitors of Influenza NS1 Protein Function | 270,000 compounds, 0.4% hits | Potency, µM (series often up to 46.1 µM), without a hit: at the highest dose activity, positive = more growth; calls by dose curve; also: potency is read from the fitted curve at half-maximal effect; actives are rising curves; nearly all actives have a fitted effect of over 50% in size
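Read-out: OD600 growth recovery of NS1-expressing budding yeast. Cells grown overnight at 30C in -URA glucose medium, washed, resuspended and diluted 1:100 in 2% galactose assay medium, pH 6.0. Same strain lacking NS1 served as positive control.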
LmPK inhibitor = qHTS Assay for Inhibitors of Leishmania Mexicana Pyruvate Kinase (LmPK) | Q27686 | purified LmPK, Kinase-Glo ATP luminescence, 1 h | Potency, µM (highest dose often 57.5 µM), for the others: top-dose activity change, negative = inhibition, most hits filed as inhibitors | 290,000 compounds, 0.37% hits | AID 1721, 2009; also: potency is read from the fitted curve at half-maximal effect; % is scaled to controls: 0 for no effect and ±100 for the full control effect
Target sequence (Q27686 whole entry, looked up): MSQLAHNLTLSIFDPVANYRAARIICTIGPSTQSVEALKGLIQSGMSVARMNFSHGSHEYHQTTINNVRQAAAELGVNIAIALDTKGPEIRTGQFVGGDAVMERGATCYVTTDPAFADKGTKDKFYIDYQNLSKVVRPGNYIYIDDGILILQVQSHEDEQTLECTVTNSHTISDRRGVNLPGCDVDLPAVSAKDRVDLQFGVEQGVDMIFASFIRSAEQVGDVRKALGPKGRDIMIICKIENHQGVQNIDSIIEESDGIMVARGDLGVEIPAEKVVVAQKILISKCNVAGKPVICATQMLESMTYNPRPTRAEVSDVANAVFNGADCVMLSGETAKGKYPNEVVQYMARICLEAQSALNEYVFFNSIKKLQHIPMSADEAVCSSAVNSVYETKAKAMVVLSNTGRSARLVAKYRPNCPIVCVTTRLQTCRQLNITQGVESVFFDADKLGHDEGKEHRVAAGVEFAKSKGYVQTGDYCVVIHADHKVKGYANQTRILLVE
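In 50 mM imidazole pH 7.2 with 7 mM MgCl2, LmPK (0.1 nM) turned over PEP (0.5 mM) and ADP (0.1 mM) for 1 h at room temperature. Luciferase read-out of ATP.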
Active calls of the source: *; ? = inconclusive; · = not tested or not shown; + = active, no number; [ ] = remark or other dose. Unless noted, calls follow the shape of the dose curve; as a rule, active = well fitted curve in the direction sought with a large enough effect; inconclusive = small, poorly fitted or top-dose-only effect, or another doubt; inactive = no such curve, though single readings can be large; an effect the other way counts as inactive or inconclusive.

SMILES	SARS PLpro yeast	Cycloheximide cs	Shiga inhibitor	TbPYK inhibitor	NS1 function inh	LmPK inhibitor
Cc1ccc(C2=NN3C(C2)c2ccccc2OC32C(=O)Nc3ccccc32)cc1 (centres undefined)	-22.3%	41.6*	77.8*	-27.3%	-3.8%	-1.3%
COc1cc(NC(=O)c2cc3ccccc3o2)c(OC)cc1Br	10.6%	0.4	12.5	2.3%	10.2%	1.5%
Cc1cccc(C)c1OCc1cc(C(=O)N(C)Cc2cc(C3CC3)n[nH]2)no1	-3.6%	32.1*	50.2*	2.4%	-26.2%	6.2%
COc1ccc2[nH]c3c(c2c1)CCN1C(=O)C(CC(=O)NCCC2=CCCCC2)C[C@H](C(=O)N2CCCCC2)[C@@]31CCc1ccccc1 (some centres undefined)	6.1%	·	·	4.1%	·	·
CCOC(=O)c1scc(-c2ccccc2)c1S(=O)(=O)Nc1ccccc1OC	·	·	·	-7.2%	·	·
COC(=O)Cc1c(C)nc2nc(-c3ccc(C)cc3)[nH]n2c1=O	15.2%	-3.0	-5.2	-0.9%	0.8%	-4.2%
N#Cc1c(/N=C/c2cccs2)sc2c1CCCCC2	-13.6%	34.9*	85.7*	-10.8%	-90.9%	?
CC(=O)N1CC(O)CC1C(=O)O (centres undefined)	·	·	·	3.8%	·	·
COc1ccccc1C(=O)COC(=O)c1ccc(Cl)nc1	2.7%	·	·	-8.2%	·	·
Cc1ccc(C)c([C@@H]2NC(=O)c3ccccc3N2)c1	·	·	·	·	-0.7%	·
CC(C)NC(=O)NC(=O)COC(=O)c1cc[n+]([O-])cc1	-2.1%	-3.5	2.3	0.5%	·	2.5%
CCOC(=O)c1ccc(NC(=O)c2csc3c2CCCC3)cc1	·	·	·	-8.4%	·	·
CC(C)C(C(=O)NCC1CCCO1)N(CC1CCCO1)C(=O)CNS(=O)(=O)c1ccccc1 (centres undefined)	24.0%	-1.2	25.5	-2.0%	3.5%	-4.4%
O=C1NC(=O)[C@@H]2C3c4ccccc4C=CN3[C@H](C(=O)c3cccs3)[C@H]12 (some centres undefined)	-5.5%	31.2*	69.1	·	-26.4%	4.4%
CCOc1ncccc1C(=O)NNC(=O)c1ccc(NS(=O)(=O)c2cccs2)cc1	-4.6%	·	·	-1.4%	·	·
CCOc1cc(C#N)ccc1OCC(=O)N1CCN(C(=O)c2cccs2)CC1	0.5%	·	·	-4.3%	·	·
CC(=O)Nc1cccc(C(=O)OC(C)C(=O)NC(=O)NC2CCCCC2)c1 (centres undefined)	-2.8%	·	·	-14.8%	·	·
CC(=O)Nc1ccc(NC(=O)CSc2nc3ccccc3o2)cc1	13.1%	16.6*	114.6*	0.8%	-16.6%	1.3%
CCc1ccc(NC(=O)CCc2nnc3ccc(N4CCCC4)nn23)cc1	5.6%	-8.7	3.1	0.2%	17.6%	-1.3%
O=C(NC(=S)NCC1CCCO1)c1ccccc1F (centres undefined)	0.9%	25.8*	43.4	-17.0%	7.8%	-1.4%
COc1cc(/C=N/NC(=O)c2ccncc2)ccc1OCC(=O)Nc1cccc([N+](=O)[O-])c1	2.0%	0.7	-6.1	2.5%	11.9%	4.0%
COc1ccc(NC(=O)CCCc2ccccc2)cc1OC	-6.3%	53.9*	89.3*	-4.9%	4.0%	-3.7%
C=C1c2cc(C)ccc2NC(=O)N1c1ccccc1	-12.5%	-6.3	-16.5	-2.1%	-4.0%	-0.8%
COc1cccc(OC)c1-c1cc(C(=O)NC2(C(=O)O)C3CC4CC(C3)CC2C4)nn1-c1ccc(C(=O)N(C)CCCN(C)C)cc1C(C)C (centres undefined)	·	-3.4	-2.0	·	·	·
O=C(COc1ccc(Cl)cc1)Nc1ccc2c(c1)CCC2	-23.3%	8.4	2.3	-8.0%	-5.3%	5.2%
SMILES	SARS PLpro yeast	Cycloheximide cs	Shiga inhibitor	TbPYK inhibitor	NS1 function inh	LmPK inhibitor
Cc1ccc(-c2c(C(=O)N/N=C/c3sccc3C)nnn2-c2nonc2N)cc1	-2.8%	-6.9	-2.0	0.9%	3.4%	-5.8%
Nc1cc(N)nc(SCc2ccccc2)n1	-5.2%	40.8*	53.2*	2.2%	-13.0%	-0.5%
N#Cc1cc2c(nc1SCC(=O)Nc1sc3c(c1C#N)CCC3)CCCCCC2	14.9%	-1.5	-23.0	-9.0%	6.6%	-4.0%
Cc1c(C(=O)N2CCCC2)oc2c1-c1nn(CC(=O)NCc3ccccc3F)cc1CC2	·	·	·	-3.1%	·	·
Cc1nn(CC(=O)N2CCCC2)c(=O)c2cc3cc(F)ccc3n12	?	1.2	-4.4	0.2%	-6.6%	-0.3%
O=C(NCCc1cn2ccccc2n1)c1cc(COc2c(F)cccc2F)on1	-5.1%	17.1*	51.7	3.3%	-49.3%	1.8%
CC(C)OC(=O)c1ccc(N2C(=O)C3CC=CCC3C2=O)cc1 (centres undefined)	-3.5%	19.9*	19.3	-1.2%	-7.6%[9.22 µM]	-0.8%
CCS(=O)(=O)c1ccc(O)c(NC(=O)NC2CCCCC2)c1	-0.3%	12.3*	13.4	2.6%	-1.6%	-0.9%
Cc1c(Cl)cccc1NC(=O)c1cccc(OC(F)F)c1	-13.1%	36.5*	93.9*	-3.4%	-50.7%	-0.5%
CCn1c(COc2ccc(C)cc2)nc2ccccc21	-2.5%	43.9*	78.6*	-3.5%	-42.5%	4.6%
O=C(Cc1ccccc1)Nc1nccs1	-0.7%	-1.4	5.2	-10.4%	0.1%	-2.5%
COc1ccnc(NCc2ccc(Cl)cc2)c1C#N	7.8%	27.2*	56.5*	1.8%	-1.3%	0.5%
Clc1ccc(OCc2cc(-c3ccccc3)no2)cc1Cl	-6.0%	44.6*	+	5.8%	-2.9%	1.4%
Cc1ccc(S(=O)(=O)c2cn(C)c3cc(N4CCOCC4)c(F)cc3c2=O)c(C)c1	·	·	·	2.6%	·	·
CC(=O)Nc1ccc(-c2csc(NCCc3ccccc3)n2)cc1	2.1%	21.2*	89.7	-5.3%	18.6%	9.7%
O=C(Nc1ccc(NC(=O)c2cccs2)cc1)c1cccnc1	0.1%	2.3	-2.4	2.5%	·	2.3%
C/C(=C\C(=O)c1ccccc1)Nc1ccc(O)cc1	-7.3%	89.1*	173.7*	-7.8%	-2.3%	4.9%
Cc1ccc2nc3sc(C(=O)Nc4ccc(N5CCOCC5)cc4)c(N)c3cc2c1	-4.7%	23.8*	54.2	·	2.0%	-8.8%
CNC(=O)c1csc(-c2ccncc2)n1	3.6%	10.4	-5.5	·	-0.8%	3.6%
CN(CC(=O)N1CCCCCC1)S(=O)(=O)c1ccc(F)cc1	-1.2%	39.0*	104.7*	1.5%	-0.7%	-1.1%
CN1CCCC(OC(=O)c2ccc3c(c2)OCCO3)C1 (centres undefined)	-1.6%	13.3*	21.5	3.0%	-5.6%	-1.6%
Cc1cc(Cl)ccc1OCC(=O)Nc1c(C(=O)c2ccccc2)oc2ccccc12	·	·	·	2.4%	·	·
CC(Sc1nc(-c2ccccc2)c(C#N)c(=O)[nH]1)C(=O)Nc1ccc(F)cc1 (centres undefined)	·	·	·	0.6%	·	·
CCOC(=O)c1cnc(N2CCN(c3cccc(C)c3C)CC2)c2ccccc12	·	·	·	-1.4%	·	·
Cc1c(-c2ccc(Cl)cc2)oc(=O)c2c(N)n(-c3ccccc3)nc12	-1.1%	24.5*	17.2	4.2%	4.8%	1.8%
